# Measured values from article PMC5540273 (PLoS ONE, 2017).
# Tested on: DAPK2
# Settings: concentration: 1 μM, replicates: in singlicate; n = 1
# 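Also: KINOMEscan kinase panel screen.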
row,SMILES,%Inh
1,CCc1nc(-c2cccc(C)c2)c(-c2ccncc2)s1,0%
2,COc1cc(OC)cc(-c2cc3cnc(N)nc3nc2NC(=O)NC(C)(C)C)c1,0%
3,Nc1ncnc2c1ncn2-c1cccc(F)c1 [SKF-97560],0%
4,COc1cc2ncn(-c3cc(OCc4ccncc4)c(C(N)=O)s3)c2cc1OC [GSK336313],0%
5,Fc1cccc(CSc2nnc(-c3ccc4c(c3)CCO4)o2)c1,0%
6,CCC(=O)c1c(-c2ccccc2)c2cc(Cl)ccc2c(=O)n1Cc1cc(S(C)(=O)=O)n(CCC(C)(C)O)n1,3%
7,CCn1c(-c2ccoc2)nc2cnccc21 [SB-733887],0%
8,CCc1ccc(-c2ccc3c(c2)-c2nn(C)cc2S(=O)(=O)N3C)cc1,0%
9,COc1ccc(-c2coc3ccc(-c4nnc(SCc5cccc(C#N)c5)o4)cc23)cc1,0%
10,COC(=O)c1c(-c2ccccc2)c2cc(C)ccc2c(=O)n1Cc1ccccc1,0%
11,Cl.NS(=O)(=O)c1cccc(Nc2cc(-c3ccc(F)cc3)n[nH]2)c1 [GW824645],0%
12,COC(=O)c1c(-c2ccccc2)c2cc(Br)ccc2c(=O)n1Cc1ccc(NC(=O)CCC(=O)O)cc1,0%
13,COc1ccc(CNC(=O)NC2CCN(c3ccnc(Nc4ccc(F)cc4)n3)C2)cc1 (stereo not shown) [GSK1379706],14%
14,CCS(=O)(=O)c1ccc(OC)c(Nc2ncc(-c3ccc(F)cc3)o2)c1.Cl [GW591947],0%
15,Cc1nn2c(=O)cc(N3CCOCC3)nc2n1Cc1cccc(Cl)c1Cl [GSK2342769],21%
16,CCS(=O)c1ccc(-c2coc3ccc(-c4nnc(C)o4)cc23)cc1 (stereo not shown),0%
17,COc1cc(Nc2nccc(N3CCC(NC(=O)C(C)c4ccc(Cl)cc4)C3)n2)cc(OC)c1OC (stereo not shown) [GSK1379757],0%
18,COc1cc2ncn(-c3cc(OCc4ccncc4Br)c(C(N)=O)s3)c2cc1OC [GW854278],18%
19,Cl.c1ccc(Cn2cnc3cc(Nc4ncnc5ccccc45)ccc32)cc1 [GW272142],0%

row,SMILES,%Inh
1,CCC(=O)c1c(-c2ccccc2)c2cc(Cl)ccc2c(=O)n1Cc1cc(C(=O)NC2CC2)n(C)n1,0%
2,Nc1nccc2scc(-c3ccc4c(c3)CCN4C(=O)Cc3ccccc3)c12 [GSK2576924],3%
3,COc1ccc(-c2cc3c(C)nc(N)nc3n([C@H]3CC[C@H](O)CC3)c2=O)cn1,0%
4,Nc1nc(-c2ccccc2F)c(-c2ccnc3ccccc23)s1 [GW560459],0%
5,COc1cccc(C2=C(N(C)c3ccccc3)C(=O)NC2=O)c1 [SB-334865],0%
6,CCn1c(-c2nonc2N)nc2ccccc21 [SB-693162/GW549034],0%
7,COc1cc2nccc(Nc3ccc(OCc4ccc(NC(C)=O)cc4)cc3)c2cc1OC.Cl [GW440135],10%
8,Cc1ccc(Oc2ccc(Nc3ncnc4cc[nH]c34)cc2C)cn1,0%
9,O=C(Nc1n[nH]c2cc(-c3ccccc3F)ccc12)C1CC1 [SB-733371],0%
10,O=C1NC(=O)C(c2ccccc2)=C1Nc1cccc(O)c1 [SB-390534],0%
11,COc1ccc(-c2cc3c(C)nc(N)nc3n([C@H]3CC[C@H](OCCO)CC3)c2=O)cn1,0%
12,Cn1c(=O)c(F)c(Nc2ccc(I)cc2F)c2c(=O)n(OC[C@H](O)CO)cnc21,0%
13,Nc1n[nH]c2ncc(-c3ccccc3)cc12 [SB-517081],0%
14,CCC(=O)c1c(-c2ccccc2)c2cc(Cl)ccc2c(=O)n1Cc1cc(S(C)(=O)=O)n(CC(N)=O)n1,0%
15,Nc1ncnc2c1ncn2-c1ccc(Cl)cc1 [AH2635],0%
16,Cc1nnc(-c2ccc3ncn(-c4ccc(S(C)=O)cc4)c3c2)o1 (stereo not shown),0%
17,COc1cc2ncn(-c3cc(OCc4ccc(S(C)(=O)=O)cc4)c(C(N)=O)s3)c2cc1OC [GW869979],0%
18,CCC(=O)c1c(-c2ccccc2)c2cc(Cl)ccc2c(=O)n1Cc1ccc(C(=O)O)cc1,0%
